Results as given in PubChem BioAssay AID1159580 (chemical genetic matrix, 2015).
“And” between values parts separate entries of the source, which are not always exact repeats. Equal values may be shown once. In all, about 5,500 compounds went through this assay and about 2,000 (36%) were called active. Inconclusive results (about 18%) are left out. Cut-off read from the data, not from the text of the source: active = normalized growth mostly below about 0.91 (no sharp cut-off); inconclusive = no clear call, values can overlap the other calls; inactive = mostly above about 0.92. This is one part of the list.

Test: chemical genetic growth profiling, strain panel (AID 1159580);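 note: tested at 20 µM; growth read once vehicle control cultures reached saturation at 30 °C; 1 = growth at the plate median or of vehicle wells; lower values mean less growth of the strain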
Details: S. cerevisiae deletion strains, growth OD

Measured: normalized growth

COc1c(O)cc2c(-c3ccccc3)cc(=O)oc2c1OC
inactive: locus YAL021C, strain ccr4, active compounds read low 0.994 | locus YAL026C, strain drs2, active compounds read low 1.01 | locus YAL030W, strain snc1, active compounds read low 0.992 | locus YBL061C, strain skt5, active compounds read low 1.01 | locus YBR009C, strain hhf1, active compounds read low 0.994 | locus YBR021W, strain FUR4, active compounds read low 0.982 | locus YBR023C, strain chs3, active compounds read low 0.994 | locus YBR171W, strain sec66, active compounds read low 1.01 | locus YBR229C, strain ROT2, active compounds read low 0.995 | locus YBR231C, strain swc5, active compounds read low 1 | locus YBR279W, strain paf1, active compounds read low 0.995 | locus YCL011C, strain gbp2, active compounds read low 0.995 | locus YCL016C, strain dcc1, active compounds read low 0.993 | locus YCL029C, strain bik1, active compounds read low 0.964 | locus YCL061C, strain MRC1, active compounds read low 0.994 | locus YCL069W, strain vba3, active compounds read low 1.01 | locus YCR088W, strain abp1, active compounds read low 0.995 | locus YDL005C, strain med2, active compounds read low 0.99 | locus YDL035C, strain GPR1, active compounds read low 1.05 | locus YDL040C, strain nat1, active compounds read low 0.997 | locus YDL074C, strain BRE1, active compounds read low 1.01 | locus YDL101C, strain DUN1, active compounds read low 0.99 | locus YDL134C, strain PPH21, active compounds read low 1.03 | locus YDL185W, strain tfp1, active compounds read low 0.95 | locus YDL192W, strain arf1, active compounds read low 0.988 | locus YDR001C, strain nth1, active compounds read low 0.987 | locus YDR069C, strain doa4, active compounds read low 1.02 | locus YDR101C, strain arx1, active compounds read low 1.01 | locus YDR137W, strain rgp1, active compounds read low 0.889 | locus YDR159W, strain sac3, active compounds read low 0.999 | locus YDR162C, strain NBP2, active compounds read low 1.01 | locus YDR195W, strain ref2 0.989 | locus YDR297W, strain sur2, active compounds read low 1.02 | locus YDR318W, strain mcm21, active compounds read low 0.973 | locus YDR334W, strain swr1, active compounds read low 1 | locus YDR335W, strain msn5, active compounds read low 0.995 | locus YDR388W, active compounds read low 0.984 | locus YDR392W, strain spt3, active compounds read low 0.848 | locus YDR502C, strain sam2, active compounds read low 0.955 | locus YEL003W, strain gim4, active compounds read low 1.02 | locus YEL037C, strain rad23, active compounds read low 1 | locus YEL061C, strain CIN8 (second series), active compounds read low 0.995 | locus YER015W, strain faa2, active compounds read low 0.997 | locus YER016W, strain bim1, active compounds read low 1 | locus YER110C, active compounds read low 0.968 | locus YER111C, strain swi4, active compounds read low 0.997 | locus YER155C, strain BEM2 (second series), active compounds read low 1.02 | locus YER155C, strain BEM2, active compounds read low 0.989 | locus YER167W, strain BCK2, active compounds read low 0.988 | locus YFR010W, strain ubp6, active compounds read low 1.02 | locus YGL078C, strain dbp3, active compounds read low 1 | locus YGL086W, strain mad1, active compounds read low 0.996 | locus YGL167C, strain pmr1, active compounds read low 0.971 | locus YGL173C, strain kem1, active compounds read low 1.01 | locus YGL227W, strain vid30, active compounds read low 0.996 | locus YGL240W, strain doc1, active compounds read low 1.02 | locus YGL248W, strain PDE1, active compounds read low 1.02 | locus YGL253W, strain hxk2, active compounds read low 1.02 | locus YGR135W, strain pre9, active compounds read low 0.954 | locus YGR252W, strain gcn5, active compounds read low 1.06 | locus YHR013C, strain ard1, active compounds read low 0.978 | locus YHR027C, strain rpn1, active compounds read low 0.987 | locus YHR030C, strain SLT2, active compounds read low 0.993 and 1.06 | locus YHR079C, strain IRE1 (second series), active compounds read low 0.959 | locus YHR079C, strain IRE1, active compounds read low 1.05 | locus YHR094C, strain hxt1, active compounds read low 0.983 | locus YHR129C, strain ARP1, active compounds read low 1.01 | locus YHR142W, strain chs7, active compounds read low 0.965 | locus YHR200W, strain rpn10, active compounds read low 0.986 | locus YIL066C, strain RNR3, active compounds read low 1 | locus YIL073C, strain SPO22, active compounds read low 0.905 | locus YIL125W, strain kgd1, active compounds read low 0.992 | locus YIR030C, strain dcg1, active compounds read low 0.957 | locus YJL092W, strain hpr5, active compounds read low 0.991 | locus YJL095W, strain BCK1 (second series), active compounds read low 0.999 | locus YJL095W, strain BCK1, active compounds read low 1.11 and 1.04 | locus YJL115W, strain asf1, active compounds read low 0.995 | locus YJL129C, strain trk1, active compounds read low 0.948 | locus YJL134W, strain LCB3, active compounds read low 0.993 | locus YJL154C, strain vps35, active compounds read low 0.985 | locus YJL164C, strain tpk1, active compounds read low 0.974 | locus YJL166W, strain qcr8, active compounds read low 0.999 | locus YJL168C, strain set2, active compounds read low 0.965 | locus YJL187C, strain SWE1 (second series), active compounds read low 1 | locus YJL187C, strain SWE1, active compounds read low 0.989 | locus YJR043C, strain POL32, active compounds read low 1.04
